High-throughput results from PubChem.
The list is not random: actives were taken first. Their share in the collection is about 1.4%.
UHRF1 binding: UHRF1 methyl-DNA binding inhibition; UHRF1 binding to methylated oligo, TR-FRET; 0.75% of 370,000 active; inhibition, % at 4.4 µM; Q96T88; AID 687016; in the data active = inhibition above about 21%;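 also: UHRF1 SRA domain binding a hemimethylated CpG hairpin DNA probe; 0% = median of test compound wells and 100% = reference inhibitor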
Casp6 inh: caspase-6 (human) enzyme inhibition; AID 686996; P55212; purified caspase-6, Z-VEID-R110 cleavage fluorescence; inhibition, % at 12.5 µM; 0.53% of 350,000 active;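 active = mean inhibition across replicates at least about 35%, with every replicate also reaching that limit, limit read from the data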;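 also: 0% = median of neutral control wells and 100% = no fluorescence left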
LEDGF integ inh: blocks HIV-1 LEDGF/p75-dependent DNA integration | TR-FRET IN-LEDGF/p75 DNA integration, Eu/Cy5 | inhibition, % at 3.7 µM | 0.64% of 370,000 active | AID 743269;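 active = inhibition above the screen-wide mean plus 3 SD, cut at about 13% in these data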;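 also: signal is the Cy5 over europium emission ratio at 671 and 618 nm; 0% = plate median of compound wells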
MBD2 inh: inhibitors of human MBD2 binding to methylated oligonucleotide; TR-FRET; inhibition, % at 4.4 µM; 0.31% of 370,000 active; in the data active = inhibition above about 13%
Target sequence (Q9UBB5 whole entry, looked up): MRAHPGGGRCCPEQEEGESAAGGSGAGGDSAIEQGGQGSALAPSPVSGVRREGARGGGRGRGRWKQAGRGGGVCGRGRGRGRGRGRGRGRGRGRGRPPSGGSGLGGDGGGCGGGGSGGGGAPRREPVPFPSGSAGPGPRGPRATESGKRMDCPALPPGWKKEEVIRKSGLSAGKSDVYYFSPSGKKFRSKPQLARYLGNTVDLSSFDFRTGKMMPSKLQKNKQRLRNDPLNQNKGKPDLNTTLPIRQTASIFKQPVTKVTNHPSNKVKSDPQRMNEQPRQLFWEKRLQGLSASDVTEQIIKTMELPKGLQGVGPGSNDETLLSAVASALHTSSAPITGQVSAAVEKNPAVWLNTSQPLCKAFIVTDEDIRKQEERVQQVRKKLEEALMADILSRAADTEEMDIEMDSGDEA
An asterisk follows results filed as active; nt = no result given.

SMILES | UHRF1 binding | Casp6 inh | LEDGF integ inh | MBD2 inh
C[C@@H]1CCCCO[C@@H](CN(C)C(=O)Nc2ccc(C(F)(F)F)cc2)[C@H](C)CN([C@@H](C)CO)C(=O)c2cc(NS(=O)(=O)c3cccs3)ccc2O1 | nt | 1.2 | nt | nt
CNC[C@@H]1Oc2ccc(NC(=O)CCCN(C)C)cc2C(=O)N([C@@H](C)CO)C[C@@H]1C | nt | -52.7 | nt | nt
C[C@@H]1CN([C@@H](C)CO)C(=O)Cc2cc(NC(=O)CCCCCC(=O)Nc3ccccc3N)ccc2O[C@@H]1CN(C)CC1CC1 | nt | 3.1 | nt | nt
O=C(O)c1ccc(N/N=C/c2cccc(C(F)(F)F)c2)cc1 | -2.5 | 1.2 | -0.1 | -5.6
COc1ccc(NS(=O)(=O)c2cccc(C(=O)NCC3(N4CCCCC4)CCCCC3)c2)cc1 | 25.1* | 4.6 | 3.0 | 3.5
CCOc1ccc(N(C)Cc2cc(=O)oc3ccc(OCC)cc23)cc1 | 21.7* | 0.6 | -1.9 | 2.9
Fc1ccc(NC(=S)Nc2cccc3cnccc23)cc1 | 0.1 | 35.8* | -0.1 | -0.3
O=[N+]([O-])c1ccc(S(=O)(=O)N2CCC3(CC2)OCCN3S(=O)(=O)c2cccs2)cc1 | -1.8 | 35.6* | -4.2 | 3.4
Cc1nnc(-n2cnc3ccccc32)c2ccccc12 | 21.4* | nt | 2.8 | 10.7
Cc1cccc(N2C(=O)Cc3ccccc3C2=O)c1 | -5.9 | 48.0* | 1.5 | -4.6
Cc1nnc(SCC(C)C)[nH]c1=O | 21.6* | nt | 2.0 | -4.6
COc1ccc(S(=O)(=O)N(C)C[C@H]2OCCCC[C@@H](C)Oc3ccc(NS(=O)(=O)c4c(C)noc4C)cc3C(=O)N([C@@H](C)CO)C[C@H]2C)cc1 | nt | 1.1 | nt | nt
O=C(NCc1ccccc1)c1cccc(OCC(=O)N2CCN(C(=O)c3ccco3)CC2)c1 | 21.4* | nt | 3.1 | 8.3
Cc1noc(C)c1NC(=O)Nc1ccc2c(c1)C(=O)N([C@H](C)CO)C[C@@H](C)[C@H](CN(C)C)O2 | nt | 0.8 | nt | nt
O=C(C[C@@H]1C[C@H]2c3cc(NS(=O)(=O)c4ccc(F)cc4)ccc3O[C@H]2[C@@H](CO)O1)N1CCOCC1 | nt | -0.8 | nt | nt
CCS(=O)(=O)N1Cc2ccccc2CC1C(=O)Nc1ccc(C)cc1 (configuration not stated) | 0.1 | nt | -3.3 | -7.3
CCS(=O)(=O)Nc1ccc2c(c1)C(=O)N(C)[C@H]1CC[C@H](CC(=O)NCCCN3CCOCC3)O[C@H]1CO2 | nt | 39.4* | nt | nt
CC(C)OCCOc1ccc2oc(-c3ccco3)cc(=O)c2c1 | 14.8 | 35.0* | 0.0 | 1.4
CC(C(=O)OCC(=O)Nc1ccc2c(c1)OCO2)N1C(=O)c2ccccc2C1=O (configuration not stated) | 19.0 | nt | 2.7 | 34.5*
COc1cc(/C=C2\C(=N)N3N=C(C)SC3=NC2=O)cc(OC)c1OCCOc1ccccc1C | -3.2 | 0.6 | 0.6 | -0.6
C[C@H]1CN([C@@H](C)CO)C(=O)c2cc(NS(=O)(=O)c3cccs3)ccc2O[C@H]1CN(C)CC1CCCCC1 | nt | 0.7 | nt | nt
NC(=S)NN=Cc1nccc2ccccc12 | -18.3 | 1.8 | 1.4 | -8.4
Cc1ccc(N2C(=O)Cc3ccccc3C2=O)cc1 | -4.3 | 49.7* | -1.6 | 0.3
COc1ccc(CN2CC(C(=O)NCCCN3CCN(C)CC3)CC2=O)cc1 (configuration not stated) | 5.7 | nt | -3.9 | 17.9*
O=C(Nc1cccc(Cl)c1)N[C@@H]1CC[C@H](CCNC(=O)C2CC2)O[C@@H]1CO | nt | -2.9 | nt | nt
SMILES | UHRF1 binding | Casp6 inh | LEDGF integ inh | MBD2 inh
O=C(COC(=O)c1ccc([N+](=O)[O-])s1)NCc1ccc(F)cc1 | 14.4 | nt | 7.4 | 1.7
Oc1ccc(NCc2ccccc2OCc2ccccc2F)cc1 | -0.2 | nt | 5.0 | -2.4
COCN(C#N)c1nc(N(C)C)nc(N(C)C)n1 | 44.5* | 1.0 | 1.7 | -0.1
COc1ccc(-c2cc3ccc(OCC(C)=O)cc3oc2=O)cc1 | 22.8* | 1.9 | 10.6 | 12.2
CN(Cc1ccccc1)C(=O)C1CCC(CNS(=O)(=O)c2cccc3cccnc23)CC1 (configuration not stated) | 31.8* | 2.5 | -1.0 | 3.8
COc1ccc(N/N=C(\C#N)C(N)=O)cc1 | -1.6 | -1.0 | -0.9 | 7.4
CC(OC(=O)Cn1[nH]c(=O)c2ccccc2c1=O)C(=O)Nc1ccc(F)cc1Cl (configuration not stated) | 49.8* | -2.5 | 7.4 | 13.0
CCCCn1c(N)c(N(CC(C)C)C(=O)c2cc(-c3ccco3)nc3ccccc23)c(=O)[nH]c1=O | 3.2 | 39.3* | 1.9 | 1.2
CN(C)CCNc1ncnc2c1sc1nc(N3CCCC3)c3c(c12)CC(C)(C)OC3 | 23.1* | -4.5 | -2.9 | 9.4
